Test results taken from PubChem BioAssay AID651784 (National Center for Advancing Translational Sciences (NCATS), 2012).
Inconclusive results are not listed. The source made the active and inactive calls. The call rests on the fitted dose curve; in most records, active means well fitted inhibition curve with a large enough effect; inconclusive means small, poorly fitted or top-dose-only effect; inactive means no such curve, though single readings can be large or run the other way.
Potency means the concentration at half of the fitted maximal effect.

Assay: Acumen qHTS Assay for Inhibitors of the mTORC1 Signaling Pathway in MEF (Tsc2-/-, p53-/-) Cells: Hit Validation; further: nearly all actives have a fitted effect of over 65% in size
Settings: Acumen imaging; activity change, negative = inhibition: at 37.3 µM (top of the series)
Text: The mammalian target of rapamycin (mTOR) is an intracellular serine/threonine kinase Aberrant regulation of mTOR signaling plays a causative role in a number of human diseases, including cancer, benign tumors such as lymphangioleiomyomatosis (LAM) and Tuberous Sclerosis Complex (TSC), and metabolic diseases such as diabetes and obesity. This project aims to identify inhibitors of ribosomal protein S6 (rpS6) phosphorylation. The phosphorylation of rpS6 is a key event downstream of mTOR activation. The assay uses a phospho-specific antibody of phospho-rpS6 to detect inhibitors of mTOR activation. Mutations in the Tsc1 and Tsc2 genes are the underlying genetic lesions responsible for TSC, causing constitutive activation of the mTORC1 pathway and leading to profound effects on cell metabolism. Aberrant metabolism in cancer has recently received significant attention as a target to develop therapeutic agents in the treatment of cancer.1 As Tsc2-/- cells have lost the ability to respond to energy and growth factor deprivation, these cells are unable to properly down regulate cellular biosynthetic processes in response to metabolic stress, and are thus extremely sensitive to glucose deprivation-induced death.2 A central goal of this project is to explore the unique cell survival and metabolic properties of cells with Tsc1 or Tsc2 by screening for compounds that selectively target the Tsc2-/- MEFs by screening both Tsc2-/- and WT MEF cell lines. We hope to better understand these aspects of TSC physiology in order to exploit them for therapeutic benefit.
NIH Molecular Libraries Probe Production Centers Network [MLPCN]
NIH Chemical Genomics Center [NCGC]
Assay Submitter (PI): Blenis, John; Harvard University
For quantitative high throughput analysis of mTORC1 signaling, we developed a cell-based assay for immuno-fluorescence based detection of rpS6 phosphorylation on the Acumen Explorer that will be used a platform for the primary small molecule screen. Mouse embryonic fibroblasts (MEFs) are cultured in 1536-well plates using DMEM + 10% FBS. Twenty-four hrs after plating, test compounds (solubilized in DMSO) are delivered and incubated with the cells for 24 hrs at 37 degree Celsius. Following the incubation, media with compound is aspirated and the cells are fixed in 4% paraformaldehyde (PFA) containing PBS + 0.2% TX-100. Next, PFA is aspirated, cells are washed two times with PBS plus 0.2% TX-100 and the cells are blocked for 1 hr at room temperature (blocking buffer: LiCOR Blocking Buffer plus 0.2% TX-100). This is followed by aspiration and staining with Alexa-488 conjugated-phospho-rpS6 Ser235/236 antibody for 2 hours at room temperature (Cell Signaling Technology # 4803, 1:50 dilution in blocking buffer). Cells are washed two times with PBS plus 0.2% TX-100, and stained with 10 uM propidium iodide (PI) for 20-25 minutes for cell number measurement (1:500 dilution of Hoescht staining is also added for IN Cell imaging). The plates are scanned on the Acumen Explorer laser scanning instrument (TTP Labtech) using the 488nm laser for simultaneous excitation of the Alexa-488 and PI. […] Fluorescence emission from the PI stain is selected using a 575-640 nm band pass filter. The normalized phospho-S6 staining is calculated as the ratio of the integrated Alexa 488 intensity divided by the integrated PI intensity for the single concentration rapamycin control (7.5 nM) and DMSO columns. […] Inhibition of the pathway is defined based on the normalized phospho-S6 intensity in rapamycin treated cells. Active cells are defined as those with a normalized phospho-S6 staining above this threshold, and each treatment is reported as the % positive cells in the well, where thresholds are defined by selecting wells with the highest and lowest signal and differentiating between the % non-active and % active populations. In addition to the pathway specific phospho-S6 endpoint, the number of PI stained cells from the Acumen is recorded as a measure of cell viability. […]
In the case of `CCOC(=O)c1c(NC(=O)c2cc(CC)on2)sc(C(C)=O)c1C`, the activity change, negative = inhibition is reported as 12%. With `CCOc1ccc(CC(=O)NC2CC(=O)N(c3ccc4c(c3)OCCO4)C2)cc1` (stereo not given) the activity change, negative = inhibition was -2.04%. Compound `COc1ccc(S(=O)(=O)Nc2ccc3oc4c(c3c2)CCCC4)cc1` has an activity change, negative = inhibition of 1.17%. Work on `COc1ccc(N2CCN(C(=O)C3CCN(Cc4nc(-c5ccc(Cl)cc5)oc4C)CC3)CC2)cc1` yielded an activity change, negative = inhibition of -10.9%. `CCOc1ccc(NC(=O)CN2C(=O)C(c3ccc(Cl)cc3)=NC2(C)C)cc1` showed an activity change, negative = inhibition of 17.5%. `COc1ccc(OCc2nc3c4c(-c5ccccc5)c(-c5ccccc5)oc4ncn3n2)cc1` showed an activity change, negative = inhibition of 3.1%. `CCOc1ccccc1NC(=O)N(Cc1ccc(F)cc1)C1CCN(CC)CC1` showed an activity change, negative = inhibition of -15.8%. With `CCn1c(CC2C(=O)N(C)c3ccc(Br)cc32)nc2ccccc2c1=O` (stereo not given) the activity change, negative = inhibition was -27%. For `CS(=O)(=O)c1ncc(Cl)c(C(=O)N(Cc2ccc(Cl)cc2)Cc2ccco2)n1`, the activity change, negative = inhibition was -102%. With `COc1ccc(CNC(=O)Cn2c(SCC(=O)Nc3ccc(C)c(C)c3)nc3ccccc32)cc1` the activity change, negative = inhibition was -79.6%. `COc1ccc(-c2cc(C(F)(F)F)nc(S(C)(=O)=O)n2)cc1` showed an activity change, negative = inhibition of -88.8%. With `Cc1ccccc1NC(=O)Cn1cc(C(=O)c2cccs2)c2ccccc21` the activity change, negative = inhibition was 1.72%. For `CC(=O)Nc1ccc2nc(-c3cc(C)ccc3C)[nH]c2c1`, the activity change, negative = inhibition was -21.9%. In the case of `CC(C)CCNC(=O)Nc1ccc2c(c1)N(C)C(=O)c1ccccc1S2`, the activity change, negative = inhibition is reported as -8.55%. `Cc1ccccc1C(=O)N1CCN(CCc2ccccn2)CC1` showed an activity change, negative = inhibition of -26.5%. Work on `Cc1cccc(-c2nc3c(cnn3-c3ccccc3)c(=O)n2-c2ccc(Br)cc2)c1` yielded an activity change, negative = inhibition of -37.3%. With `N=c1n(CCN2CCCCC2)c2ccccc2n1CC(O)COc1ccc(Cl)cc1Cl` (stereo not given) the Potency was 5.21 µM (active). Compound `COc1ccc(C2Sc3ccccc3NC3=C2C(=O)c2ccccc23)c(OC)c1OC` (stereo not given) has an activity change, negative = inhibition of -65.9%. Compound `CCc1ccc(NC(=O)Cn2nc(C(F)(F)F)c3c2CCCC3)cc1` has an activity change, negative = inhibition of -28%. With `Cc1cccc(CS(=O)(=O)c2ncc(Cl)c(C(=O)NCc3ccccc3)n2)c1` the activity change, negative = inhibition was -111%. In the case of `O=C(CCOc1ccccc1)N(Cc1cccnc1)c1nc2c(F)cccc2s1`, the Potency is reported as 11.7 µM (active). `C=CCc1c(C)nc2nc(SCC(=O)Nc3ccc(C)c(C)c3)nn2c1C` showed an activity change, negative = inhibition of -88.7%. In the case of `CCN1CCOC(=O)C1CC(=O)Nc1ccc(Br)cc1` (stereo not given), the activity change, negative = inhibition is reported as -3.02%. For `CCn1c2ccccc2c2cc(CN3CCN(Cc4ccc(Cl)cc4)CC3)ccc21`, the Potency was 14.7 µM (active). `CC(C)(C)OC(=O)N1CCC(c2c(C(=O)NCCN3CCC(Cc4ccccc4)CC3)cnn2-c2cccc(Cl)c2)CC1` gave an activity change, negative = inhibition of -98.8%. For `COc1ccc2c(c1)CC(C(=O)Nc1cc(Cl)ccc1C)CO2` (stereo not given), the activity change, negative = inhibition was -12.5%. Work on `Nc1nnc(SCC(=O)Nc2cccc(F)c2)s1` yielded an activity change, negative = inhibition of 16.3%. In the case of `Cc1cc(C)cc(OCC(=O)Nc2cccc(-c3nc4ccccc4[nH]3)c2)c1`, the activity change, negative = inhibition is reported as -6.64%. With `CCCCN(C)CC(O)Cn1cc(/C=C/C(=O)c2ccc(C)cc2)c2ccccc21` (stereo not given) the Potency was 13.1 µM (active). For `CC(=O)C1=C(c2ccccc2)N(C(C)=O)n2c(nnc2C2CCCCC2)S1`, the Potency was 7.36 µM (active). In the case of `Cc1cccc(NC(=O)Cn2cc(C(=O)C3CCCCC3)c3ccccc32)c1C`, the Potency is reported as 1.04 µM (active). `Cc1cc(C)cc(Nc2cc(C(=O)NCCCN(C)C3CCCCC3)c3ccccc3n2)c1` showed an activity change, negative = inhibition of -88.5%. For `CC1=C(C(=O)Nc2ccc(C)cc2C)C(c2cc(Br)ccc2F)n2ncc(C(=O)Nc3ccc(C)cc3)c2N1` (stereo not given), the Potency was 9.27 µM (active). Work on `Cc1cccc(OCc2ccc(-c3nc(C#N)c(NCCN(C)C)o3)o2)c1` yielded an activity change, negative = inhibition of 0.2%. With `COc1cc(C(=O)N(CCCN(C)C)c2nc3c(OC)cccc3s2)cc(OC)c1OC` the activity change, negative = inhibition was 19.6%. Work on `Oc1ccccc1Nc1nc(-c2ccccc2)c2cc(Cl)ccc2n1` yielded an activity change, negative = inhibition of -6.7%. `CC1=Nc2cc(C(=O)NC3CCCC3)ccc2Sc2ccc(Br)cc21` showed an activity change, negative = inhibition of -107%. For `CCOC(=O)c1[nH]c2ccccc2c1NC(=O)c1ccccc1OCC`, the Potency was 2.93 µM (active). In the case of `COc1ccc(S(=O)(=O)NCCc2csc3nc(-c4ccc(Cl)cc4)nn23)cc1C`, the Potency is reported as 11.7 µM (active). `O=C(CC(NCc1cccnc1)C(=O)O)Nc1ccc(O)cc1` (stereo not given) gave an activity change, negative = inhibition of 5.37%.
